About 1,500 (3.8%) of roughly 39,000 compounds were called active. For the sample, actives were picked, then their nearest neighbours and some compounds at random.

The experiment concerns HSkMC (human skeletal muscle cells). As to the kind of experiment: cytotoxicity call (relative viability < 0.9). The conditions noted are these: 10 µM.
With `C[C@@H]1CCCCO[C@H](CN(C)S(=O)(=O)c2ccccc2)[C@H](C)CN([C@@H](C)CO)C(=O)c2cc(NC(=O)Nc3ccc(F)cc3)ccc2O1`, the cytotoxicity call was “inactive”.

`C[C@H]1CN([C@@H](C)CO)C(=O)c2cc(NC(=O)Nc3ccc(C(F)(F)F)cc3)ccc2O[C@@H]1CN(C)C(=O)NC1CCCCC1`: the cytotoxicity call is “inactive”.

With `C[C@@H]1CN([C@@H](C)CO)C(=O)Cc2cc(NS(=O)(=O)c3cn(C)cn3)ccc2O[C@H]1CN(C)C`, the cytotoxicity call was “inactive”.

`COc1ccc(NC(=O)Nc2ccc3c(c2)CC(=O)N([C@H](C)CO)C[C@@H](C)[C@H](CN(C)Cc2ccc(C(F)(F)F)cc2)O3)cc1`: the cytotoxicity call was “inactive”.

Consider `CN1CCN(C(=O)C[C@@H]2C=C[C@@H](NS(=O)(=O)c3cccc(F)c3)[C@@H](CO)O2)CC1`, for which the cytotoxicity call was “inactive”.

Turning to `Cc1ccc(S(=O)(=O)N(C)C[C@@H]2Oc3ccc(NS(C)(=O)=O)cc3C(=O)N([C@@H](C)CO)C[C@@H]2C)cc1`, the cytotoxicity call is “inactive”.

On to `C[C@@H]1CN([C@H](C)CO)C(=O)c2cc(NC(=O)Nc3ccc(C(F)(F)F)cc3)ccc2O[C@H]1CN(C)C(=O)Nc1ccc(F)cc1`, for which the cytotoxicity call was “inactive”.

With `COCCNC(=O)C[C@@H]1CC[C@H]2[C@@H](COc3ccc(NC(=O)Nc4cccc(F)c4)cc3C(=O)N2C)O1`, the cytotoxicity call was “inactive”.

Consider `Cc1ccc(S(=O)(=O)Nc2cccc3c2O[C@@H](CN(C)C(=O)Nc2cccc4ccccc24)[C@H](C)CN([C@@H](C)CO)C3=O)cc1`, for which the cytotoxicity call is “inactive”.

Consider `C[C@@H]1CN([C@@H](C)CO)C(=O)c2cc(NC(=O)Cc3cn(C)c4ccccc34)ccc2O[C@H]1CN(C)Cc1ccc(-c2ccccc2)cc1`, for which the cytotoxicity call was “inactive”.

As to `COC(=O)C(CC#Cc1ccc2c(c1)[C@]1(C(=O)N2)[C@H](c2ccc(OCCO)cc2)N2[C@H](c3ccccc3)[C@H](c3ccccc3)OC(=O)[C@H]2[C@@H]1C(=O)N1CCc2cc(OC)c(OC)cc2C1)C(=O)OC`, the cytotoxicity call was “inactive”.

Turning to `O=C(N[C@@H](c1ccc(-c2ccccc2)cc1)c1cnccn1)C1CCN(Cc2cccc(C(F)(F)F)c2)CC1`, the cytotoxicity call was “inactive”.

Regarding `C[C@H]1CCCCO[C@H](CN(C)Cc2ccc(Cl)c(Cl)c2)[C@@H](C)CN([C@@H](C)CO)C(=O)c2cc(NC(=O)Cc3ccccc3)ccc2O1`, the cytotoxicity call is “inactive”.

`C[C@H](CO)N1C[C@H](C)[C@@H](CN(C)Cc2ccccc2)OCCCC[C@H](C)Oc2ccc(NC(=O)c3ccncc3)cc2C1=O`: the cytotoxicity call is “inactive”.

For the compound `C[C@@H]1CN([C@H](C)CO)C(=O)c2cccc(NC(=O)Nc3ccc(C(F)(F)F)cc3)c2O[C@@H]1CN(C)CC1CCCCC1`, the cytotoxicity call is “active”.

Regarding `C[C@@H]1CN([C@H](C)CO)C(=O)c2cc(NS(=O)(=O)c3ccc(Cl)cc3)ccc2O[C@H]1CN(C)Cc1ccc(-c2ccccc2)cc1`, the cytotoxicity call was “active”.

Consider `Cc1ccc(S(=O)(=O)Nc2ccc3c(c2)C(=O)N([C@@H](C)CO)C[C@@H](C)[C@H](CN(C)Cc2ccc(Oc4ccccc4)cc2)O3)cc1`, for which the cytotoxicity call is “inactive”.

Turning to `O=C(C[C@@H]1C[C@H]2c3cc(NC(=O)Nc4ccc(C(F)(F)F)cc4)ccc3O[C@H]2[C@H](CO)O1)NCc1ccc(Cl)cc1`, the cytotoxicity call is “active”.

Turning to `C[C@H](O)C#Cc1ccc2c(c1)O[C@H](CN(C)C(=O)Nc1ccccc1)[C@H](C)CN([C@H](C)CO)S2(=O)=O`, the cytotoxicity call is “inactive”.

As for `C[C@@H]1CCCCO[C@H](CN(C)Cc2ccc3c(c2)OCO3)[C@H](C)CN([C@H](C)CO)C(=O)c2cc(NC(=O)Nc3cccc4ccccc34)ccc2O1`, the cytotoxicity call is “active”.

`Cc1noc(C)c1NC(=O)Nc1ccc2c(c1)C(=O)N(C)[C@H]1CC[C@H](CC(=O)Nc3ccc4c(c3)CCCC4)O[C@@H]1CO2`: the cytotoxicity call was “active”.

In the case of `C[C@@H]1CN([C@@H](C)CO)C(=O)c2cc(NC(=O)CCN3CCOCC3)ccc2O[C@@H]1CN(C)C(=O)Nc1ccc2c(c1)OCO2`, the cytotoxicity call was “inactive”.

For `Cc1ccc(-c2cnc3c(c2)C(=O)N([C@@H](C)CO)C[C@H](C)[C@@H](CN(C)C(=O)Cc2ccncc2)O3)cc1`, the cytotoxicity call was “inactive”.

In the case of `Cc1ccc(S(=O)(=O)N(C)C[C@@H]2OCCCC[C@@H](C)Oc3ccc(NS(C)(=O)=O)cc3C(=O)N([C@@H](C)CO)C[C@H]2C)cc1`, the cytotoxicity call was “inactive”.

For `C[C@@H]1CN([C@@H](C)CO)C(=O)Cc2cc(NC(=O)C3CCCCC3)ccc2O[C@H]1CN(C)Cc1ccc(Cl)c(Cl)c1`, the cytotoxicity call is “inactive”.

On to `C[C@@H]1CCCCO[C@H](CN(C)C(=O)Nc2ccccc2)[C@H](C)CN([C@@H](C)CO)C(=O)c2cc(NS(=O)(=O)c3ccccc3)ccc2O1`, for which the cytotoxicity call is “inactive”.

Regarding `C[C@@H]1CCCCO[C@H](CN(C)Cc2ccc(C(=O)O)cc2)[C@@H](C)CN([C@H](C)CO)C(=O)c2cc(NS(=O)(=O)c3ccc(Cl)cc3)ccc2O1`, the cytotoxicity call is “inactive”.

With `CC(C)NC(=O)Nc1cccc2c1O[C@@H](CN(C)C(=O)Nc1ccc3c(c1)OCO3)[C@H](C)CN([C@H](C)CO)C2=O`, the cytotoxicity call is “inactive”.

In the case of `C[C@H]1CN([C@@H](C)CO)C(=O)c2cc(NC(=O)Nc3ccc(C(F)(F)F)cc3)ccc2O[C@H]1CN(C)Cc1ccc(Cl)c(Cl)c1`, the cytotoxicity call is “active”.

`C[C@H](CO)N1C[C@H](C)[C@@H](CN(C)C(=O)Nc2ccc3c(c2)OCO3)Oc2ccc(NC(=O)Cn3cnnn3)cc2CC1=O`: the cytotoxicity call was “inactive”.

In the case of `C[C@H]1CN([C@@H](C)CO)C(=O)c2cccc(NC(=O)Nc3ccc4c(c3)OCO4)c2O[C@@H]1CN(C)C(=O)Nc1ccc(C(F)(F)F)cc1`, the cytotoxicity call is “inactive”.

With `CCN(CC)CCOc1ccc(C(=C(Cl)c2ccccc2)c2ccccc2)cc1.O=C(O)CC(O)(CC(=O)O)C(=O)O`, the cytotoxicity call is “inactive”.

For `O=C(C[C@H]1C[C@H]2c3cc(NC(=O)Nc4ccc(C(F)(F)F)cc4)ccc3O[C@H]2[C@@H](CO)O1)NCCc1ccccc1`, the cytotoxicity call was “inactive”.

As for `Cc1ccc(S(=O)(=O)N(C)C[C@H]2Oc3ccc(NC(=O)Nc4ccc(C(F)(F)F)cc4)cc3CC(=O)N([C@H](C)CO)C[C@@H]2C)cc1`, the cytotoxicity call is “active”.

As to `COc1ccccc1C#Cc1ccc2c(c1)O[C@@H](CN(C)Cc1ccncc1)[C@H](C)CN([C@@H](C)CO)S2(=O)=O`, the cytotoxicity call is “active”.

For `CCCCn1c(-c2ccccc2)nc(-c2ccccc2)c1CN(Cc1ccc2c(c1)OCO2)Cc1ccc2c(c1)OCO2`, the cytotoxicity call was “inactive”.

As to `C[C@@H]1CN([C@@H](C)CO)C(=O)c2cc(NC(=O)Cc3ccccc3)ccc2O[C@H]1CN(C)S(=O)(=O)c1cccs1`, the cytotoxicity call is “inactive”.

Turning to `CO[C@H]1CN(C)C(=O)c2ccc(NS(=O)(=O)c3cn(C)cn3)cc2OC[C@@H](C)N(CC2CC2)C[C@@H]1C`, the cytotoxicity call was “inactive”.

With `C[C@@H]1CCCCO[C@H](CN(C)C(=O)Nc2ccc(F)cc2)[C@H](C)CN([C@@H](C)CO)C(=O)c2cc(NS(=O)(=O)c3ccccc3)ccc2O1`, the cytotoxicity call was “inactive”.

Turning to `CC(C)CC#Cc1ccc2c(c1)O[C@H](CN(C)C(=O)c1ccncc1)[C@@H](C)CN([C@H](C)CO)S2(=O)=O`, the cytotoxicity call was “inactive”.

With `O=C(C[C@@H]1CC[C@@H]2NC[C@@H](O)COC[C@H]2O1)NCCN1CCCC1`, the cytotoxicity call is “inactive”.

Regarding `C[C@@H]1CN([C@H](C)CO)C(=O)Cc2cc(NC(=O)Nc3ccc4c(c3)OCO4)ccc2O[C@@H]1CN(C)Cc1ccc(C(=O)Nc2ccccc2N)cc1`, the cytotoxicity call was “inactive”.

Turning to `O=C(O)CCN1CCCCCC1=O`, the cytotoxicity call is “inactive”.

For `CCCNC(=O)[C@@]1(Sc2ccc(C)cc2)CC(=O)N(Cc2ccccc2C(F)(F)F)[C@@H]1c1ccc(CO)cc1`, the cytotoxicity call is “inactive”.

As to `O=C(OC[C@H]1O[C@@H](OC(=O)c2cc(O)c(O)c(O)c2)[C@H](OC(=O)c2cc(O)c(O)c(O)c2)[C@@H](OC(=O)c2cc(O)c(O)c(O)c2)[C@@H]1OC(=O)c1cc(O)c(O)c(O)c1)c1cc(O)c(O)c(O)c1`, the cytotoxicity call is “active”.

As to `C[C@@H]1CN([C@@H](C)CO)C(=O)c2cccc(NC(=O)c3nc4ccccc4s3)c2O[C@@H]1CN(C)S(C)(=O)=O`, the cytotoxicity call was “inactive”.

As to `C[C@@H]1CCCCO[C@H](CN(C)C(=O)c2ccncc2)[C@H](C)CN([C@@H](C)CO)C(=O)c2cc(NC(=O)C3CCCCC3)ccc2O1`, the cytotoxicity call is “inactive”.

Consider `C[C@H]1CN([C@@H](C)CO)C(=O)c2cc(C#Cc3ccccc3)cnc2O[C@H]1CN(C)C(=O)CCN1CCCCC1`, for which the cytotoxicity call is “inactive”.

Regarding `O=C(C[C@H]1CC[C@H]2NC[C@@H](O)COC[C@@H]2O1)NCCN1CCCCC1`, the cytotoxicity call was “inactive”.

As to `C[C@@H]1CN([C@@H](C)CO)C(=O)c2cccc(NS(=O)(=O)c3cccs3)c2O[C@@H]1CN(C)C(=O)Nc1cccc2ccccc12`, the cytotoxicity call is “inactive”.

Regarding `C[C@H](CO)N1C[C@H](C)[C@H](CN(C)CC2CCCCC2)OCCCC[C@H](C)Oc2ccc(NC(=O)Nc3cccc4ccccc34)cc2C1=O`, the cytotoxicity call was “active”.

Consider `Cc1cc(C)c(NC(=O)CN(CC(=O)O)CC(=O)O)c(C)c1Br`, for which the cytotoxicity call is “inactive”.

`CN1CCC2(CC1)CN(C(=O)CNC(N)=O)CCCN2C`: the cytotoxicity call is “inactive”.

Turning to `C[C@@H]1CN([C@@H](C)CO)C(=O)Cc2cc(NC(=O)Nc3ccc(F)cc3)ccc2O[C@H]1CN(C)C(=O)Nc1ccc(C(F)(F)F)cc1`, the cytotoxicity call is “inactive”.

As for `CC(=O)[C@]1(O)Cc2c(O)c3c(c(O)c2[C@@H](O[C@@H]2C[C@@H](N)[C@H](O)[C@@H](C)O2)C1)C(=O)c1c(O)cccc1C3=O`, the cytotoxicity call was “active”.

Take `C=CCNC(=O)[C@H]1[C@@H]2C(=O)O[C@@H](c3ccccc3)[C@@H](c3ccccc3)N2[C@@H](c2ccccc2OCCO)[C@]12C(=O)N(C(=O)OCCOC)c1ccc(C#CC3(O)CCCCCC3)cc12`: the cytotoxicity call was “inactive”.

Regarding `Cc1cc(O)n(C[C@H]2CCCO2)c(=O)c1C#N`, the cytotoxicity call was “inactive”.

Consider `CC(C)NC(=O)N(C)C[C@H]1Oc2c(NC(=O)Nc3ccc4c(c3)OCO4)cccc2C(=O)N([C@H](C)CO)C[C@@H]1C`, for which the cytotoxicity call was “inactive”.

Consider `C[C@H]1CN([C@@H](C)CO)C(=O)c2cccc(NC(=O)Nc3ccc(C(F)(F)F)cc3)c2O[C@H]1CN(C)C(=O)Nc1cccc2ccccc12`, for which the cytotoxicity call was “inactive”.

For `C[C@H](CO)N1C[C@H](C)[C@@H](CN(C)Cc2ccc3c(c2)OCO3)Oc2ccc(NC(=O)Nc3ccc(C(F)(F)F)cc3)cc2C1=O`, the cytotoxicity call is “active”.

Take `C[C@@H]1CN([C@H](C)CO)C(=O)Cc2cc(NC(=O)CCCCCC(=O)Nc3ccccc3N)ccc2O[C@H]1CN(C)Cc1ccc(-c2ccccc2)cc1`: the cytotoxicity call was “inactive”.

For `C=C(C)C(=O)N1CCC=CC1=O`, the cytotoxicity call is “active”.

In the case of `C[C@@H]1CN([C@H](C)CO)C(=O)CCCn2cc(nn2)CO[C@H]1CN(C)C(=O)Nc1ccc(N2CCN(C)CC2)cc1`, the cytotoxicity call was “inactive”.

For `C[C@@H]1CN([C@@H](C)CO)C(=O)c2cccc(NS(=O)(=O)c3ccc(Cl)cc3)c2O[C@@H]1CN(C)Cc1ccc(-c2ccccc2)cc1`, the cytotoxicity call is “active”.
